# PubChem BioAssay AID1347383 (Zoeller Lab, School of Medicine, Boston University, 2020)
# Active and inactive are the calls of the source.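 The calls were made as follows: active = cell survival after UV exposure 2 SD above solvent-only control wells at 10 µM, confirmed on one or two repeats; inactive = the rest.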
# Assay: protection of CHO cells from pyrene-fatty acid UV killing, primary screen, phospholipid biosynthesis inhibitor project, ZR-82 cells, Analyticon library, screen 2 (AID 1347383);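 also: survival reflects blocked phospholipid synthesis cutting uptake of the phototoxic fatty acid; compound and fatty acid exposure 3 h then viability read next day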
# Conditions: ZR-82 CHO cells, CellTiter Blue, at 10 µM, peroxisome-deficient CHO-K1 variant, with DGAT-1, DGAT-2 and ACAT inhibitors
row,Compound,outcome
1,CC(=O)N[C@@H](C(=O)O[C@H]1CCC(C)(C)[C@@H]2CCC3=C(COC3=O)[C@@]12C)C(C)C,inactive
2,O=c1ccc2cc(O)c(O)cc2o1,inactive
3,COc1c(C(=O)CC(=O)c2ccccc2)ccc2occc12,inactive
4,O=C1c2ccccc2C(=O)c2c(O)ccc(O)c21,inactive
5,CC(=O)O[C@H]1C[C@@]2(C)[C@@H](CC[C@H]3[C@@]4(C)C=CC(=O)[C@@H](C)[C@@H]4[C@H](OC(C)=O)C(=O)[C@@]32C)/C1=C(\CCC=C(C)C)C(=O)O,inactive
6,CC[C@H](CC[C@@H](C)[C@H]1CC[C@H]2[C@@H]3CC=C4C[C@@H](O)CC[C@]4(C)[C@H]3CC[C@]12C)C(C)C,inactive
7,C/C=C/C=C/C(=O)N1CC[C@]23c4ccccc4N[C@H]4N(C)c5cccc6c5[C@]42CCN([C@H]6C2OC2(C)C)[C@H]13 (stereo not given in full),inactive
8,O=C1c2ccc(O)cc2C(=O)c2ccc(O)cc21,inactive
9,CCCCCCCCC(=O)/C=C/C=C/C(=O)CCCC(=O)O,inactive
10,O=C(/C=C/c1ccc(O)cc1)c1ccc(O)cc1O,inactive
11,C=C[C@]1(C)C[C@](O)([C@@H]2OC2(C)C)Oc2c1c(=O)oc1cccc(CC)c21,inactive
12,CC12CCC3C1C(c1c(cc(O)c(C(=O)c4ccccc4)c1O)O2)C3(C)C (stereo not given),inactive
13,O=C1c2c(O)cc(O)cc2OC(c2cc(O)c(O)c(O)c2)C1O (stereo not given),inactive
14,CCC(C)C(=O)Oc1cc(C)ccc1C1(COC(=O)C(C)C)CO1 (stereo not given),inactive
15,CC1=CC2=C(C(=O)OC2O)C(O)C2CC(C)(C)CC12 (stereo not given),inactive
16,C=C1C[C@]23C[C@H]1CC[C@H]2[C@]1(C)CCC[C@@]2(COC(C)=O)C(=O)O[C@H]([C@H]21)[C@@H]3OC(C)=O,active
17,C/C=C/C(O)CC(=O)O (stereo not given),inactive
18,O=C(/C=C(O)/C=C/c1ccc(O)cc1)/C=C/c1ccc(O)cc1,inactive
19,Cn1c2c(O)c(O)ccc2c(=O)c2c(O)cc3c(c21)C=CC(C)(C)O3,inactive
20,CC1(C)C2CC[C@]3(C)C(C(=O)C=C4[C@H]5C[C@@](C)(C(=O)O)CC[C@]5(C)CC[C@]43C)[C@@]2(C)CC[C@@H]1O (stereo not given in full),inactive

row,Compound,outcome
1,NC(=O)c1c[nH]c(Cc2ccccc2)cc1=O,inactive
2,C=C(C)[C@H]1CC[C@]2(C(=O)O)CC[C@]3(C)C(CCC4[C@@]5(C)CCC(=O)C(C)(C)C5CC[C@]43C)C12 (stereo not given in full),inactive
3,COc1cc(C(=O)/C(C)=C(\C)C(=O)c2ccc(O)c(OC)c2)ccc1O,inactive
4,CC(=O)OC(C(=O)/C=C(\C)CCCC1=CC(=O)OC1)C(C)C (stereo not given),inactive
5,C/C1=C\C[C@]2(C)C(=O)C(O)=C([C@H](C)CO)[C@H]2C/C=C(\C)[C@@H](O)CC/C(C)=C/CC1,inactive
6,Cc1c(O)cc(C(C)C)c(O)c1-c1c(C)c(O)cc(C(C)C)c1O,inactive
7,C[C@]12CC(=O)C3C[C@@]1(O)OC(O2)[C@H]3COC(=O)c1ccccc1,inactive
8,CC1=CCC(C(C)C)c2cc(C)c(O)cc21 (stereo not given),inactive
9,COc1cc2c(c3c1C(=O)C[C@@H](C)O3)CCO2,inactive
10,CCC(C)C(=O)OC1CCC=C2C=CC(C)C(CCC(O)CC(O)CC(=O)OC)C21 (stereo not given),inactive
11,C=CCc1cc(OC)c(OC(C)C(O)c2ccc(O)c(OC)c2)c(OC)c1 (stereo not given),inactive
12,COc1cc(C2OC(c3ccc(O)c(OC)c3)C(C)C2C)ccc1O (stereo not given),active
13,C=C(C(=O)O)C(CCCCCC)C(=O)O (stereo not given),inactive
14,C[C@@H]1O[C@@H](Oc2c(-c3ccc(O)c(O)c3)oc3cc(O)cc(O)c3c2=O)[C@H](O)[C@H](O)[C@H]1O,inactive
15,COc1ccc(C2(O)c3ccccc3NC(=O)C2OC)cc1 (stereo not given),inactive
16,COc1cc(O)cc2c1C(=O)CC(c1ccc(O)cc1)O2 (stereo not given),inactive
17,CC1OC(n2cnc3c(N)ncnc32)C(O)C1O (stereo not given),inactive
18,O=C(CCc1ccc(O)c(O)c1)CCC(O)Cc1ccc(O)c(O)c1 (stereo not given),inactive
19,O=c1c(-c2ccc(O)cc2O)coc2cc(O)cc(O)c12,inactive
20,C=C(CO)C(=O)O[C@H]1CC(=C)[C@@H]2CC(=O)[C@H](C)[C@@H]2[C@H]2OC(=O)C(=C)[C@@H]21,inactive
